The values below come from PubChem BioAssay AID1645883 (National Center for Advancing Translational Sciences (NCATS), 2021).

Several values for one entry are separate records, joined by “and”; a condition that tells them apart may be missing. Equal values may be shown once. About 160 (1%) of roughly 16,000 compounds were called active. About 8% were inconclusive and are not listed. Many of the other results were omitted from the sample, so actives are more common in it than they were. A number with no mark means an inactive call. Calls follow the shape of the dose curve; as a rule, active = well fitted activation curve with a large enough effect; inconclusive = small, poorly fitted or top-dose-only effect; inactive = no such curve, though single readings can be large or run the other way.
% is scaled to controls: 0 for no effect and ±100 for the full control effect; potency is read from the fitted curve at half-maximal effect.

This test deals with Rap guanine nucleotide exchange factor 3 (Homo sapiens) (UniProt O95398). As to the kind of experiment: Validation qHTS for agonist of cAMP-regulated guanine nucleotide exchange factor 3 (EPAC1). Also: nearly all actives have a fitted effect of over 70% in size. Conditions: EPAC1 Rap1b BODIPY-GDP exchange, fluorescence; max response: stronger effect = higher value, percent of cAMP control response. An excerpt: Assay Provider (PI): Xiaodong Cheng Ph.D.
Rap guanine nucleotide exchange factor 3 (Homo sapiens), sequence (O95398 whole entry, looked up): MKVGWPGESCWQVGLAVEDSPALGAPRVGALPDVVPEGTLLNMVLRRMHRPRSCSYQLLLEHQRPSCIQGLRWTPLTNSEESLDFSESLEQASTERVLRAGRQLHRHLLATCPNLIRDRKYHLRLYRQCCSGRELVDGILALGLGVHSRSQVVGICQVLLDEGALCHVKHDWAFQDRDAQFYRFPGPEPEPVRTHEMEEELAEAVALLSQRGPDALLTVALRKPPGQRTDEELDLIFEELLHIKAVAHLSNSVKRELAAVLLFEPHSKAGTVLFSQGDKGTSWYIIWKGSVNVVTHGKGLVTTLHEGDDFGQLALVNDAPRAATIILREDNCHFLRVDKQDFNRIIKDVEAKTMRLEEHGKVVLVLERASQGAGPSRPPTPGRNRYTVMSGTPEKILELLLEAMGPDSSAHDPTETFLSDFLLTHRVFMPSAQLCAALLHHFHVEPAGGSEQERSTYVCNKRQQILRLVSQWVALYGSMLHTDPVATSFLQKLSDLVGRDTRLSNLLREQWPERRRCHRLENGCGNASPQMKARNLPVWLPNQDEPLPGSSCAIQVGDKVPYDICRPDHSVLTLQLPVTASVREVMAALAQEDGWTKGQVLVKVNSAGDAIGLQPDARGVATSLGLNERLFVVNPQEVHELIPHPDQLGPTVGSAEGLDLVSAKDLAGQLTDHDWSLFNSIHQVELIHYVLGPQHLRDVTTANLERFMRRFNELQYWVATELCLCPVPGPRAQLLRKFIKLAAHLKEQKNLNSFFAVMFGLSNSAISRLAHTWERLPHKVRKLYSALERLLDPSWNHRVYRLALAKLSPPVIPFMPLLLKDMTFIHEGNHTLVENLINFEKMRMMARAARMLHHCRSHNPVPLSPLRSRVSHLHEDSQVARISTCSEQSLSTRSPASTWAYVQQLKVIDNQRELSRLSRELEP
The University of Texas Medical Branch, […], TX
In multi-cellular eukaryotic organisms, the effects of cAMP are transduced by two ubiquitously-expressed intracellular cAMP receptors, the classic protein kinase A/cAMP-dependent protein kinase (PKA/cAPK) and the more recently discovered exchange protein directly activated by cAMP/cAMP-regulated guanine nucleotide exchange factor (EPAC/cAMP-GEF). Both PKA and EPAC are ubiquitously expressed in all tissues, and an increase in intracellular cAMP levels will lead to the activation of both PKA and EPAC. Therefore, careful dissections of the individual role and relative contribution of EPAC and PKA within the overall cAMP signaling in various model systems are critical for further elucidating the mechanism of cAMP signaling. To date no EPAC-specific antagonists and agonist, as well as isoform-specific agonists have been reported, and developing EPAC-specific pharmacological probes to determine the physiological functions that EPAC play in the overall cAMP-mediated signaling remains a major challenge within the research field. Furthermore, identified regulators of EPAC may lead to new mechanism-based therapeutic strategies specifically targeting the EPAC / cAMP-signaling components as EPAC has been implicated to play important roles in major human pathological conditions such as diabetes, heart disease, and cancer.
This qHTS will be used to screen the Molecular Libraries Small Molecule Repository (MLSMR) as a concentration-titration series using the NCGC unique quantitative screening (qHTS) platform to find activators for EPAC1. In addition, this assay will also be used as a counterscreen for the EPAC2 qHTS. This fluorescent based assay is developed and validated for EPAC1 that measures exchange using EPAC effector Rap1 complex with BODIPY-GDP, a GDP analog with a tethered fluorophores. Activators are identified by monitoring the change in fluorescence signal as the exchanged free BODIPY-GDP has a reduced fluorescence compared to Rap1-bound BODIPY-GDP. Increase in signal (activation) is the desired outcome for the EPAC1 agonist while no activity in this assay is desired for the EPAC2 agonist counterscreen.
[1] de Rooij, J., Zwartkruis, F. J., Verheijen, M. H., Cool, R. H., Nijman, S. M., Wittinghofer, A., and Bos, J.L. (1998) Nature 396, 474-477.
Briefly, three uL of reagents (100 nM EPAC1, 250 nM RAP1B-BODIPY-GDP, 50 uM GDP) were dispensed into a 1536-well Greiner black solid-bottom medium binding assay plate. Controls and test compounds (23 nL) were transferred to the plate via a Kalypsys pin tool equipped with a 1536-pin array. The plates were centrifuged at 1,000 rpm for 15 seconds followed by 5 minute incubation at room temperature. The assay plates were read at 5 minute intervals for 30 minutes in the ViewLux plate reader using 480nm excitation and 540nm emission filters. The results were normalized to the agonist positive control of 6.5 mM cAMP.
In general terms: Quantitative high-throughput screening tests each substance at several concentrations.
Regarding `N[C@@H](C(=O)O)c1ccc(P(=O)(O)O)cc1`, the max response was -5.54%.

`C=O`: the max response was -10.7%.

For the molecule `CCNCCCNCCCNCCCNCC`, the max response is -1.46%.

Turning to `OCC1CCCN(c2nc3cc4c(cc3cc2CNCc2cccs2)OCO4)C1` (stereo not drawn), the max response was -2.38%.

For the molecule `C[C@H]1C[C@H]2[C@@H]3CCC4=CC(=O)C=C[C@]4(C)[C@@H]3C(=O)C[C@]2(C)[C@@]1(O)C(=O)CO`, the max response is 0.445%.

Consider `COCC(=O)N1CCC2(CCCN(c3ccccc3)C2)CC1`, for which the max response was -14.6%.

As to `CC(=O)OC[C@H]1O[C@@H](O[C@H]2[C@H](O)[C@@H](OC(=O)c3ccccc3C(=O)O)[C@H](O)O[C@@H]2COC(C)=O)[C@H](O)[C@@H](OC(=O)c2ccccc2C(=O)O)[C@@H]1O`, the max response is -29.6%.

As to `CCCc1nc2c(C)cc(-c3nc4ccccc4n3C)cc2n1Cc1ccc(-c2ccccc2C(=O)O)cc1`, the max response was -43.1%.

For `O=C(c1ccncc1)N1CCC2(CCN(Cc3cc(C(F)(F)F)cc(C(F)(F)F)c3)CC2)CC1`, the max response is -125%.

For `CCOC(=O)N1CCC(N2CCOc3ccc(CN4CCC(O)(c5cccnc5)CC4)cc3C2)CC1`, the max response was -5.78%.

For `CN(Cc1ccco1)c1ncncc1-c1ccoc1`, the max response was 15.3%.

With `COc1cc(C)c(CN2CCc3nnc(C(C)NC(=O)c4cccnc4)n3CC2)cc1C` (stereo not drawn), the max response is 12.1%.

As to `Fc1cccc(/C=N\N=C/c2cccc(F)c2)c1`, the max response is -1.27%.

`COc1ccc(CNc2ncnc3ccc(-c4cccnc4)cc23)c(OC)c1`: the max response is -62.5%.

Consider `COC(=O)c1ccccc1-c1cc(C)cc2c1OC(CNC(=O)C1CCOC1)C2` (stereo not drawn), for which the max response is 15.3%.

Regarding `Nc1nc(/C(=C/CC(=O)O)C(=O)N[C@@H]2C(=O)N3C(C(=O)O)=CCS[C@H]23)cs1`, the max response was 13.2%.

As for `O=S1(=O)CCOC[C@H](Cc2ccccc2)N1Cc1ccccc1Br`, the max response was 21.5%.

With `O=C(c1csnn1)N1CCC2(CCN(Cc3nccs3)CC2)CC1`, the max response was -44.7%.

Regarding `CN(C)c1ccc(/C=C/C=C/c2ccnc3ccccc23)cc1`, the Potency was 112 µM (active).

In the case of `CC(C(=O)O)c1ccc(C2CCCCC2)c2ccccc12` (stereo not drawn), the max response was 5.84%.

As for `C=C1CC[C@H](O)CC1=C/C=C1\CCC[C@]2(C)[C@@H]([C@H](C)/C=C/[C@H](C)C(C)C)CC[C@@H]12`, the max response was -127%.

For `CCCCC[C@H]1CN(C2CCCCC2)C(=O)[C@@H]1CC(=O)NCc1ccc(OC)cc1`, the max response is -76.4%.

In the case of `CN(C)c1ccc(/C=C/c2c3ccccc3nc3ccccc23)cc1`, the max response is 23.9%.

Turning to `C#CCCCCCCCCCCCCCCCC(=O)O`, the max response is -16.8% and -0.644%.

On to `c1ccc2c(Nc3ccncc3)nc(-c3ccc4c(c3)OCO4)nc2c1`, for which the max response was 10.9%.

Regarding `O=C(Nc1ccc(O)cc1)c1ccccc1O`, the max response was 7.12%.

Consider `C=C1C(=C/C=C2\CCC[C@]3(C)[C@@H]([C@H](C)CCCC(C)(C)O)CC[C@@H]23)C[C@@H](O)C[C@@H]1O`, for which the max response was -16.6%.

Consider `CC(C)[C@H](CO)Nc1nc(Nc2cc(N)cc(Cl)c2)c2ncn(C(C)C)c2n1`, for which the max response was 16.3%.

Take `CC(C)(C)NCC(O)COc1cccc2[nH]c(=O)[nH]c12` (stereo not drawn): the max response was -8.93% and -6.11%.

In the case of `CC(=O)Nc1ccccc1-c1nc(CNC(=O)c2ccc(Cl)cc2)c(C)o1`, the max response was -0.968%.

As to `Cc1nc2cnc(Oc3cccc(Cl)c3)nc2n(C2CC2)c1=O`, the max response was -12.8%.

Take `Cn1c(=O)c(CCc2ccccc2)nc2cnc(Nc3ccccc3)nc21`: the max response is -11%.

Consider `O=C(CCN1Cc2ccccc2OC(c2ccccc2)C1)N[C@@H]1CS(=O)(=O)C[C@H]1O` (stereo partly drawn), for which the max response was 0.897%.

Turning to `Cc1cnc(CNc2ncncc2-c2ccccc2Cl)cn1`, the max response was 13%.

As to `O=C1OC(C(O)CO)C(O)=C1O` (stereo not drawn), the max response is 21.1%.

Regarding `COC1[C@H](OC(N)=O)C(O)[C@H](Oc2ccc3c(O)c(NC(=O)c4ccc(O)c(CC=C(C)C)c4)c(=O)oc3c2C)OC1(C)C` (stereo partly drawn), the max response was 12.3%.

Consider `O=C(c1cc(C(F)(F)F)cc(C(F)(F)F)c1)N1CCC2(CC1)CN(c1ccncc1)C2`, for which the max response is 12.3%.

Turning to `COc1ccc(CNc2ncncc2-c2ccccc2OC)c(OC)c1`, the max response was -21.3%.

For the molecule `O=c1c(-c2cccs2)nc2cnc(Oc3ccccc3)nc2n1-c1ccccc1`, the max response is 26.8%.

As for `CNc1cc(-c2c(C)noc2C)ncn1`, the max response is 2.2%.

As to `O=C(c1cc2ccccc2o1)N1CCN(Cc2ccccc2)CC1`, the max response was -2.2%.

`CC(=O)Nc1cc(C(=O)N2CCc3c(Cl)cccc3C2)cc2ncn(CCc3ccccn3)c12`: the max response is 1.17%.

For `COc1ccccc1-c1nc(NCc2cccs2)c2ccccc2n1`, the max response is -19.8%.

Take `O=C(c1cc(C(F)(F)F)cc(C(F)(F)F)c1)N1CCC[C@@]2(CCN(c3ccccn3)C2)C1`: the max response was -122%.

Take `O=C1C[C@H]2C=CCc3cccc(c32)CN1Cc1ccccc1`: the max response was -26.6%.

As to `CC(O)(COc1ccccc1)c1ccc2c(c1)CN(Cc1cn[nH]c1-c1ccc(F)cc1)CCO2` (stereo not drawn), the max response is 6.27%.

On to `CC(C)NC(=O)N1CC[C@@]2(CCCN(C(=O)c3cccc(F)c3)C2)C1`, for which the max response is 17.8%.

Consider `COc1ccc(-n2c(=O)c(C)nc3cnc(N4CCOCC4)nc32)cc1`, for which the max response is -14.8%.

`COc1ccc(C2CC(=O)c3c(O)cc(OC4OC(COC5OC(C)C(O)C(O)C5O)C(O)C(O)C4O)cc3O2)cc1O` (stereo not drawn): the max response was -7.79%.

In the case of `O=C(c1ccco1)N1CCC[C@@]2(CCN(c3ccccc3)C2)C1`, the max response is -31.3%.

Consider `Cc1noc(C)c1-c1nc(Nc2ccccc2)c2ccccc2n1`, for which the max response is -34.4%.

On to `CC(=O)N1CCC2(CCCN(c3ncccn3)C2)CC1`, for which the max response was -18.4%.

On to `Cc1cc[n+](C2CCCCC2)cc1`, for which the max response was -16.9%.

Consider `O=c1c(-c2ccc(F)c(F)c2)nc2cncnc2n1-c1ccccc1`, for which the max response is -25.2%.

As for `CC1CC2C3CCC4=CC(=O)C=C[C@]4(C)[C@@]3(F)[C@@H](O)C[C@]2(C)[C@@]1(O)C(=O)CO` (stereo partly drawn), the max response is 3.48%.

`COc1ccc(Oc2ncc3nc(-c4ccc(F)cc4)c(=O)n(C)c3n2)cc1`: the max response was -48.7%.

For the molecule `COc1ccc(-c2nc3cnc(OC)nc3n(Cc3ccc(F)cc3)c2=O)cc1`, the max response was -45.5%.

As for `Cc1nc2cc(NC(=O)[C@@H]3C[C@@H](Sc4ccccn4)CN3Cc3ccccc3C)ccc2s1`, the max response was 16.2%.
